The list is not random: actives were taken first. Their share in the collection is about 0.32%.
TcdB GH inh: TcdB glycohydrolase inhibitors, primary screen, biochemical, single point, plate reader. Toxin B (Clostridioides difficile), P18177. TcdB glycohydrolase enzymatic assay. inhibition, % at 9.99 µM. actives 0.24% (n = 350,000). AID 652162, 2013; in the data active = inhibition above about 10%
Target sequence (P18177 whole entry, looked up): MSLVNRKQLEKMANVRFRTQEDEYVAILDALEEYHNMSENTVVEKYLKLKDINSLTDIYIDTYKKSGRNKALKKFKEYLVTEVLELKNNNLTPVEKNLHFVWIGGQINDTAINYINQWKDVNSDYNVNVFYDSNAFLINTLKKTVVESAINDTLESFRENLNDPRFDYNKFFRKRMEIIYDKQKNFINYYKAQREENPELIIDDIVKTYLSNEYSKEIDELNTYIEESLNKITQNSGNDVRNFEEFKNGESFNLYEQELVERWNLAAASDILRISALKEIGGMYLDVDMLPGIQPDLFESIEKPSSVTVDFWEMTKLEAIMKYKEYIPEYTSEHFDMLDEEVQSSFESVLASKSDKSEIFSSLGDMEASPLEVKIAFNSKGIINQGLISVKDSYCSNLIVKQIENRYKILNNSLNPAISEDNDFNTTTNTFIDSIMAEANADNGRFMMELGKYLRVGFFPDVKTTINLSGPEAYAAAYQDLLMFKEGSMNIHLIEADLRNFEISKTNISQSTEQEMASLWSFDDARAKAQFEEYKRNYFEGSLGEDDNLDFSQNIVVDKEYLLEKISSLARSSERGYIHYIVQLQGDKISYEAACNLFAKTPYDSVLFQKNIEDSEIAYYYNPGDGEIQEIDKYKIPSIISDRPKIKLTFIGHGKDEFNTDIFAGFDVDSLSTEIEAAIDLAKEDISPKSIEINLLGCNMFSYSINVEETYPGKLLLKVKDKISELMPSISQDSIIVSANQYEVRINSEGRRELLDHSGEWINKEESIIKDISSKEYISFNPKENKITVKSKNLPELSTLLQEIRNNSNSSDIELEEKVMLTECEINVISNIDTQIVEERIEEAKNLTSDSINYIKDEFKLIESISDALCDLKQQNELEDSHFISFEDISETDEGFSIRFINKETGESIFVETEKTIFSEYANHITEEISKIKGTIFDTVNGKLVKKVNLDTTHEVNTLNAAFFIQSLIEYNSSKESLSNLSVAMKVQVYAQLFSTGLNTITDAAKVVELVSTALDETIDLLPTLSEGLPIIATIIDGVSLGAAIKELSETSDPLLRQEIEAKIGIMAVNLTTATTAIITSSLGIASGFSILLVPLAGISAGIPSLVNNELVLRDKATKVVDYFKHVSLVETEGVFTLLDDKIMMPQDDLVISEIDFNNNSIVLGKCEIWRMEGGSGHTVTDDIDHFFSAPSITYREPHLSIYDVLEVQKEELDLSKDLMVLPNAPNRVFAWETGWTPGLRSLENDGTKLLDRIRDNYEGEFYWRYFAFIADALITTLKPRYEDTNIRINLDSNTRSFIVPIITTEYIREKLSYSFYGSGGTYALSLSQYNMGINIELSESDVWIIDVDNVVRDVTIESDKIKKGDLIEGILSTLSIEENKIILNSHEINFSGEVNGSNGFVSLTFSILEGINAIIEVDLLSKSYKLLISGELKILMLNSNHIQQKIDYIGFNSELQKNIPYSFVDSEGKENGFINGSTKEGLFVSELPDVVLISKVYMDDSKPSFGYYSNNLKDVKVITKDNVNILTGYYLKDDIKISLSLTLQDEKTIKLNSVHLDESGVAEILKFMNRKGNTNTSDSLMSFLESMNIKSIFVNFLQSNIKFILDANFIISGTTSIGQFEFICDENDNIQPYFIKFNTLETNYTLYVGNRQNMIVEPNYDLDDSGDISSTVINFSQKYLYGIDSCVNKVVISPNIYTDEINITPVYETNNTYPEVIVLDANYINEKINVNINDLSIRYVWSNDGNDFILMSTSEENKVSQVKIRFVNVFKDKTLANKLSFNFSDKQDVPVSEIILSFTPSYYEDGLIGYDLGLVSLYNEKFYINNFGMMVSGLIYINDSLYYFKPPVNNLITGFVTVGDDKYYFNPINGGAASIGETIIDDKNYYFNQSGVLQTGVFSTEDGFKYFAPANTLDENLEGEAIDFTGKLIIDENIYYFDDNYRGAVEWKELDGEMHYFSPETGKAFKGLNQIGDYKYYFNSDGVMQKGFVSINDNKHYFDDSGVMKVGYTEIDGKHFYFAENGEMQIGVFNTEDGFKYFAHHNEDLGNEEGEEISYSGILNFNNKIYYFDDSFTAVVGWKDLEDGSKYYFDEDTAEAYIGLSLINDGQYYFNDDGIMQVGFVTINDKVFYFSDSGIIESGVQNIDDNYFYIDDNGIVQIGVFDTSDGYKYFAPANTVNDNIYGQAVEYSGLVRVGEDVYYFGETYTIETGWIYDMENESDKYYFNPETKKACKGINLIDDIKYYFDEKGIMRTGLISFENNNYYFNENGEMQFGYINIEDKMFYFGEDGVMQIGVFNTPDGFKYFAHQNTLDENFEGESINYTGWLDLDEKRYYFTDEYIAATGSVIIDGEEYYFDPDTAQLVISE
Mtb BioA inh: M. tuberculosis BioA enzyme inhibitors, primary screen, biochemical, plate reader, single point, HTS. 7,8-diaminopelargonic acid synthase BioA (Mycobacterium tuberculosis). purified M. tuberculosis BioA enzyme. inhibition, % at 9.99 µM. actives 0.096% (n = 360,000); in the data active = inhibition above about 40%
Yp Topo-I inh: Yersinia pestis topoisomerase I inhibitors, primary screen, biochemical, cleavage product accumulation, plate reader, single point; DNA topoisomerase I (Yersinia pestis CO92); Y. pestis Topo-I cleavage product accumulation; activity, % at 10 µM; actives 0.064% (n = 360,000); in the data active = activity above about 50%, passing the limit was not always enough
Numbers without * were called inactive.

Screening C[C@H](CO)N1C[C@H](C)[C@H](CN(C)C(=O)c2ccccc2)Oc2ncc(-c3ccc(C#N)cc3)cc2C1=O returned TcdB GH inh 0 and Mtb BioA inh 2.
For O=C(Nc1ccccc1Cl)N1[C@H](CO)[C@@H]2c3ccccc3NC[C@@H]21 the results were TcdB GH inh 0 and Mtb BioA inh 2.
O=C(COc1ccc2cc(Br)ccc2c1Br)N1CCOCC1 was read as TcdB GH inh -1, Mtb BioA inh 1 and Yp Topo-I inh 53*.
C=CCOc1c(Br)cc(/C=C2\SC(=Nc3ccccc3)NC2=O)cc1OC was read as TcdB GH inh 0, Mtb BioA inh 0 and Yp Topo-I inh 57*.
For C=CCOC(Cn1ccnc1)c1ccc(Cl)cc1Cl (stereo not drawn) the results were TcdB GH inh 1, Mtb BioA inh 2 and Yp Topo-I inh 12.
For O=C(C[C@@H]1C=C[C@@H](NS(=O)(=O)c2ccc(F)cc2)[C@H](CO)O1)NC1CCC1 the results were TcdB GH inh 0 and Mtb BioA inh 2.
For CC=Cc1ccc2n(c1=O)C[C@@H]1[C@@H](CO)[C@H](C(=O)NCCc3cn(C)cn3)[C@H]2N1C(=O)C1CC1 (mixture of isomers) the results were TcdB GH inh 0 and Mtb BioA inh 0.
Screening COc1cccc(C(=O)C2CCCN(Cc3ccc4nsnc4c3)C2)c1 (stereo not drawn) returned TcdB GH inh 1, Mtb BioA inh 1 and Yp Topo-I inh 18.
For Cc1scc(C(=O)N2CCN(c3ccc(Cl)cc3)CC2)c1C the results were TcdB GH inh 11*, Mtb BioA inh -1 and Yp Topo-I inh 35.
O=C(c1ccncc1)N1CC2(C1)[C@@H](c1ccccc1)[C@@H](CO)N2CC1CCCC1 was read as TcdB GH inh -1.
For C[C@H]1CN([C@@H](C)CO)C(=O)c2cc(NC(=O)CCN3CCOCC3)ccc2O[C@@H]1CN(C)CC1CCCCC1 the results were TcdB GH inh -1 and Mtb BioA inh -2.
O=C(CSc1ccccc1)Nc1cc(S(=O)(=O)N2CCOCC2)ccc1N1CCOCC1 was read as TcdB GH inh 12* and Yp Topo-I inh 14.
`Cc1ccc2oc3c(c(=O)c2c1)C(c1cccs1)N(CCCN(C)C)C3=O` (stereo not drawn) gave Mtb BioA inh 59* and Yp Topo-I inh 5.
For CO[C@@H]1CN(C)C(=O)c2ccc(NC(=O)C3CC3)cc2OC[C@H](C)N(C(=O)c2cnccn2)C[C@@H]1C the results were TcdB GH inh -2 and Mtb BioA inh -3.
For O=C(COc1ccc(Br)cc1)N1CCOCC1 the results were Mtb BioA inh -2 and Yp Topo-I inh -2.
Cc1cc(=O)oc2c(CN3CCCCC3)c(O)ccc12 was read as TcdB GH inh 1 and Yp Topo-I inh 3.
Screening O=C(Nc1cccnc1)c1ccc(-c2ccccc2)cc1 returned TcdB GH inh 1 and Yp Topo-I inh -5.
Screening Cc1ccc(S(=O)(=O)Nc2ccc3c(c2)CC(=O)N([C@@H](C)CO)C[C@H](C)[C@@H](CN(C)S(=O)(=O)c2ccc(F)cc2)O3)cc1 returned Mtb BioA inh 2.
For Cc1ccnc(N2C(=O)c3cccc4c([N+](=O)[O-])ccc(c34)C2=O)c1 the results were TcdB GH inh 0, Mtb BioA inh -2 and Yp Topo-I inh 4.
Screening CO[C@H]1CN(C)C(=O)c2ccc(NC(=O)C3CCOCC3)cc2OC[C@@H](C)N(C)C[C@H]1C returned Mtb BioA inh 0.
Screening C=CC[C@@H](CC(=O)N(CCO)Cc1ccccc1)C(=O)NC[C@@H](OC(=O)[C@@H](CC=C)CC(=O)OC(C)(C)C)c1ccccc1 returned TcdB GH inh 11*, Mtb BioA inh 0 and Yp Topo-I inh 13.
For Cc1nc(SCC(N)=O)c(C#N)c(C)c1C the results were TcdB GH inh 0, Mtb BioA inh -2 and Yp Topo-I inh -5.
O=C(OCC(=O)N1CCCc2ccccc21)c1ccc(C(F)(F)F)cc1 was read as TcdB GH inh 11*, Mtb BioA inh -1 and Yp Topo-I inh 5.
For Cc1ccc(S(=O)(=O)N2CCC(C(=O)OCC(=O)NCCc3ccccc3)CC2)cc1C the results were TcdB GH inh 16* and Yp Topo-I inh 11.
For Cn1cnc(S(=O)(=O)N2CC[C@@H]3[C@@H](CO)Nc4ccc(C#Cc5ccc(F)cc5)cc4[C@@H]32)c1 the results were TcdB GH inh -1.
Screening CCOc1c2ccc(C(=O)NCCCCc3ccccc3)cc2nn1C returned TcdB GH inh 0, Mtb BioA inh -1 and Yp Topo-I inh 37.
Screening Cc1ccc2c(c1)/C(=C/c1ccccc1C)C(=O)N2 returned TcdB GH inh 12*, Mtb BioA inh -1 and Yp Topo-I inh 0.
C[C@@H]1CCCCO[C@@H](CN(C)CC2CCCCC2)[C@@H](C)CN([C@H](C)CO)C(=O)c2cc(NC(=O)Nc3cccc4ccccc34)ccc2O1 was read as TcdB GH inh 0 and Mtb BioA inh -3.
O=C(NC(=S)NNC(=O)c1ccccc1F)c1cccnc1 was read as TcdB GH inh 15*, Mtb BioA inh -4 and Yp Topo-I inh 1.
CC(C)NC(=O)Nc1ccc2c(c1)CC(=O)N([C@H](C)CO)C[C@@H](C)[C@@H](CN(C)C)O2 was read as TcdB GH inh -3 and Mtb BioA inh -4.
O=C(C[C@@H]1C[C@@H]2c3cc(NC(=O)C4CCC4)ccc3O[C@@H]2[C@H](CO)O1)NCc1cc(F)ccc1F was read as TcdB GH inh -4 and Mtb BioA inh -4.
`CC1=NCCc2c1[nH]c1cc(O)ccc21` gave TcdB GH inh 42*, Mtb BioA inh inactive and Yp Topo-I inh -11.
Cc1ccc(NCCN(C)C)c2c(=O)c3cc(O)ccc3sc12 was read as TcdB GH inh 21* and Yp Topo-I inh -46.
COc1cc(NC(=O)CCc2nnc3ccc(N4CCC(C)CC4)nn23)cc(OC)c1 was read as TcdB GH inh 10*, Mtb BioA inh 0 and Yp Topo-I inh 4.
Screening O=C1NC(=O)C(=Cc2ccc(Cl)c(Cl)c2)S1 returned TcdB GH inh 1, Mtb BioA inh -2 and Yp Topo-I inh 9.
Screening COc1ccc(S(=O)(=O)Nc2ccc3c(c2)CC(=O)N([C@@H](C)CO)C[C@@H](C)[C@H](CN(C)S(=O)(=O)c2ccc(Cl)cc2)O3)cc1 returned TcdB GH inh 2 and Mtb BioA inh -1.
Screening COc1cc(/C=C/C(=O)OCC(=O)N(C)Cc2ccccc2)cc(OC)c1OC returned TcdB GH inh 0, Mtb BioA inh 3 and Yp Topo-I inh 33.

Bioassay records: PubChem, Broad Institute
